Columns and labels:
[1] = target: Ribosomal protein S6 kinase alpha-6 (Homo sapiens) (UniProt Q9UK32); conditions: at 1 µM;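 further: each value is a mean inhibition of RSK4 from a GSK PKIS panel screen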
[2] = target: T1, Serine/threonine-protein kinase Sgk1 (Homo sapiens) (UniProt O00141); conditions: at 0.1 µM
T1 sequence (whole entry): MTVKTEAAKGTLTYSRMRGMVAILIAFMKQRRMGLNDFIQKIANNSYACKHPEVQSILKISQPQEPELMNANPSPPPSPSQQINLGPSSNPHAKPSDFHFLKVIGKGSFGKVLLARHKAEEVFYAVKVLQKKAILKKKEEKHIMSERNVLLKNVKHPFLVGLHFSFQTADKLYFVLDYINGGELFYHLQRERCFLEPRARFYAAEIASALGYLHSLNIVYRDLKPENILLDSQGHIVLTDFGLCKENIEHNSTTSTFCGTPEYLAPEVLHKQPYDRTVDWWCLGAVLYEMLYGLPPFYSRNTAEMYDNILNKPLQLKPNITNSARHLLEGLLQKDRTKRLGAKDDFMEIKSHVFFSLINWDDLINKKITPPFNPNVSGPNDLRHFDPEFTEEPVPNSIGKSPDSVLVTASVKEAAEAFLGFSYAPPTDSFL

[3] = target: T1, Serine/threonine-protein kinase Sgk1 (Homo sapiens); conditions: at 1 µM
[4] = target: T2, Serine/threonine-protein kinase Sgk2 (Homo sapiens) (UniProt Q9HBY8); conditions: at 0.1 µM
T2 sequence (whole entry): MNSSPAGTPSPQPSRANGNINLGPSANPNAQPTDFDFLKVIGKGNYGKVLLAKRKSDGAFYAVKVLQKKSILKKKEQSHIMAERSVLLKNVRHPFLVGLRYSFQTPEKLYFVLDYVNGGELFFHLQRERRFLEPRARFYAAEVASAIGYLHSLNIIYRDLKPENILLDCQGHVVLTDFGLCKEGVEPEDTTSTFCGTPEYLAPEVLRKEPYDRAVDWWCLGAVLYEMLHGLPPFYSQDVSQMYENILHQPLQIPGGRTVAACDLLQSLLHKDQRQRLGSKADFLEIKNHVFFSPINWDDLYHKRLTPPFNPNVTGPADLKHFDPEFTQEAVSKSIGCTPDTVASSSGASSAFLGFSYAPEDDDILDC

[5] = target: T2, Serine/threonine-protein kinase Sgk2 (Homo sapiens); conditions: at 1 µM
[6] = target: T3, Serine/threonine-protein kinase Sgk3 (Homo sapiens) (UniProt Q96BR1); conditions: at 0.1 µM
T3 sequence (whole entry): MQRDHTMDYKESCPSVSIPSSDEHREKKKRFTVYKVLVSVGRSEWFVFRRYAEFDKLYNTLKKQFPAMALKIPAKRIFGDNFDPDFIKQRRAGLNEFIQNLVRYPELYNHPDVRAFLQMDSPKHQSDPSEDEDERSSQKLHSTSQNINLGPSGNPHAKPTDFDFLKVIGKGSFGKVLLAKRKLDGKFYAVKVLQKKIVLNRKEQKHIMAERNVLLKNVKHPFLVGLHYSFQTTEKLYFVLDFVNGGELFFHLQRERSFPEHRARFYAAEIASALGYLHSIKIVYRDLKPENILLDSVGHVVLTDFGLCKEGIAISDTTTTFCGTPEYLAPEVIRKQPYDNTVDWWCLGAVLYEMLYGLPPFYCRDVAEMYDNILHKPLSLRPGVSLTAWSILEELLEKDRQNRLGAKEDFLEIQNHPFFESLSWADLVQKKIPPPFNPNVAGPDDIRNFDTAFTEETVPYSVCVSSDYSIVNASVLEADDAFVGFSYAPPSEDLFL

[7] = target: T3, Serine/threonine-protein kinase Sgk3 (Homo sapiens); conditions: at 1 µM
[8] = target: 5'-AMP-activated protein kinase catalytic subunit alpha-1 (Homo sapiens) (UniProt Q13131); conditions: at 0.1 µM
[9] = target: 5'-AMP-activated protein kinase catalytic subunit alpha-1 (Homo sapiens) (UniProt Q13131); conditions: at 1 µM
[10] = target: 5'-AMP-activated protein kinase catalytic subunit alpha-2 (Homo sapiens) (UniProt P54646); conditions: at 0.1 µM
[11] = target: 5'-AMP-activated protein kinase catalytic subunit alpha-2 (Homo sapiens) (UniProt P54646); conditions: at 1 µM
[12] = target: T4, NUAK family SNF1-like kinase 1 (Homo sapiens) (UniProt O60285); conditions: at 0.1 µM
T4 sequence (whole entry): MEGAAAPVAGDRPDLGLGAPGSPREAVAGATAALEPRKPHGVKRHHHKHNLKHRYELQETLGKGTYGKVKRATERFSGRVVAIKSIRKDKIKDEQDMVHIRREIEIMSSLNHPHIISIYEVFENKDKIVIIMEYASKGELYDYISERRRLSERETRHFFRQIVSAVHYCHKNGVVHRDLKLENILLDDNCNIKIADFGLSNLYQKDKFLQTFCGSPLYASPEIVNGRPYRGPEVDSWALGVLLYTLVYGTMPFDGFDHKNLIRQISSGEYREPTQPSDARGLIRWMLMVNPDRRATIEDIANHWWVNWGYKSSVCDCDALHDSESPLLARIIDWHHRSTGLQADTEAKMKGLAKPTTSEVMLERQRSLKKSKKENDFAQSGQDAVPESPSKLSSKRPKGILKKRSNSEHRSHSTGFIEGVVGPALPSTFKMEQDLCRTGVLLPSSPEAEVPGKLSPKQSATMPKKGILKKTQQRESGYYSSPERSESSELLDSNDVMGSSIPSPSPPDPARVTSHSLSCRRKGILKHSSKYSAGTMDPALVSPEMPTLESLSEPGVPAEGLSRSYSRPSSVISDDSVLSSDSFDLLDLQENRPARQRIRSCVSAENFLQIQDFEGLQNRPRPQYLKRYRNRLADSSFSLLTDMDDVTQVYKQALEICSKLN

[13] = target: T4, NUAK family SNF1-like kinase 1 (Homo sapiens); conditions: at 1 µM
[14] = target: T5, Serine/threonine-protein kinase BRSK1 (Homo sapiens) (UniProt Q8TDC3); conditions: at 0.1 µM
T5 sequence (whole entry): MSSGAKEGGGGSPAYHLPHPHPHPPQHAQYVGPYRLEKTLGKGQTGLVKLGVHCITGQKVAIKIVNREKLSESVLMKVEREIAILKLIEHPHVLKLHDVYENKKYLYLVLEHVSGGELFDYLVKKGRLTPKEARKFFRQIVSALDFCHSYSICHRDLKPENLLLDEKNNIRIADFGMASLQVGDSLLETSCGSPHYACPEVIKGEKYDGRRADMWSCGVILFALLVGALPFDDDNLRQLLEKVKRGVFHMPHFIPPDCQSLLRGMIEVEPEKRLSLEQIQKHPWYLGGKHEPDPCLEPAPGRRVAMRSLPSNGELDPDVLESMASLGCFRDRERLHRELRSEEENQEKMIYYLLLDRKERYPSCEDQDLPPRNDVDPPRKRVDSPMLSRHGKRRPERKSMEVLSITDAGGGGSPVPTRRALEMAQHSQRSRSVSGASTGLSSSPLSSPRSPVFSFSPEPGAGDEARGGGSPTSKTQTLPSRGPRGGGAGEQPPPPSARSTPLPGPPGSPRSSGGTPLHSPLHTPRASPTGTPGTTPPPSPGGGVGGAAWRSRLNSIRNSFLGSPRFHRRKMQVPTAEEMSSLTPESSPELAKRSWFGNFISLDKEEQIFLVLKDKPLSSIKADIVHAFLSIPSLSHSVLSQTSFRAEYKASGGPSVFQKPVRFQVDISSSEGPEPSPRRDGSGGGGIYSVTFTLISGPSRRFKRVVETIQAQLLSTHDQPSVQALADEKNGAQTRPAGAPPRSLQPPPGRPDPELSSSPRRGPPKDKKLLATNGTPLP

[15] = target: T5, Serine/threonine-protein kinase BRSK1 (Homo sapiens); conditions: at 1 µM
[16] = target: T6, Serine/threonine-protein kinase BRSK2 (Homo sapiens) (UniProt Q8IWQ3); conditions: at 0.1 µM
T6 sequence (whole entry): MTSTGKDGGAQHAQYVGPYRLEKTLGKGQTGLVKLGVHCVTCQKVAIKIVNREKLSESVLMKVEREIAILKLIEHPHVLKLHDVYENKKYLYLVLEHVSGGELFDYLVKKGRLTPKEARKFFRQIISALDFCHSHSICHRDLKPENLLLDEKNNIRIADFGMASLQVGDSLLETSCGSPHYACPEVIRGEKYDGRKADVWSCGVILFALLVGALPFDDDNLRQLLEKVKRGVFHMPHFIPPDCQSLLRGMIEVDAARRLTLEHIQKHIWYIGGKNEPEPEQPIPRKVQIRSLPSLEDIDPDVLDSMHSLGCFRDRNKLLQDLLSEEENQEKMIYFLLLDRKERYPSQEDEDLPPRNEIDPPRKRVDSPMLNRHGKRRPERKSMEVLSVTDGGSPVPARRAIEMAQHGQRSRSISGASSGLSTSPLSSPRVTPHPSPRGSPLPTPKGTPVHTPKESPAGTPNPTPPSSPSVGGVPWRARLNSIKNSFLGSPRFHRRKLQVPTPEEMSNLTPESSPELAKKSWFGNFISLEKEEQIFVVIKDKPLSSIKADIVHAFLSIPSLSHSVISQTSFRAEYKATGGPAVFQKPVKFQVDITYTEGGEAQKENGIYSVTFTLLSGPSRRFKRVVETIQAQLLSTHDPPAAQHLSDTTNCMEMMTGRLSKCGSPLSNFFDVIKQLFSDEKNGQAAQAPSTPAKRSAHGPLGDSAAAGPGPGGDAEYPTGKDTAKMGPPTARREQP

[17] = target: T6, Serine/threonine-protein kinase BRSK2 (Homo sapiens); conditions: at 1 µM
[18] = target: Calcium/calmodulin-dependent protein kinase type 1D (Homo sapiens) (UniProt Q8IU85); conditions: at 0.1 µM
[19] = target: Calcium/calmodulin-dependent protein kinase type 1D (Homo sapiens) (UniProt Q8IU85); conditions: at 1 µM
[20] = target: Calcium/calmodulin-dependent protein kinase type II subunit alpha (Homo sapiens) (UniProt Q9UQM7); conditions: at 0.1 µM;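 further: reported values are averages (mean inhibition of CAMK2A)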
Calcium/calmodulin-dependent protein kinase type II subunit alpha (Homo sapiens), sequence (Q9UQM7 whole entry): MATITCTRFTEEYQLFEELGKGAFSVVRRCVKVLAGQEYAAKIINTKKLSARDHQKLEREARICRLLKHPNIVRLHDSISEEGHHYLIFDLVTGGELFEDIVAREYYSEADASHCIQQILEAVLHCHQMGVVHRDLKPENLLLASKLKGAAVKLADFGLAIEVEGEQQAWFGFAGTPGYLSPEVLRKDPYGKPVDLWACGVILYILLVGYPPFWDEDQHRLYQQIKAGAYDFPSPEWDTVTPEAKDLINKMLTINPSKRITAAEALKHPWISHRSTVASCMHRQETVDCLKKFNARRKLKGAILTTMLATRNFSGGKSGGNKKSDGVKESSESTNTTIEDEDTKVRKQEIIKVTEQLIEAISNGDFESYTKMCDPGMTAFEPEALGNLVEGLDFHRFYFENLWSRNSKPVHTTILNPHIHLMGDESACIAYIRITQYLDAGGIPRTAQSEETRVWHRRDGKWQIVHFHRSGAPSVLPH

5'-AMP-activated protein kinase catalytic subunit alpha-1 (Homo sapiens), sequence (Q13131 whole entry, looked up): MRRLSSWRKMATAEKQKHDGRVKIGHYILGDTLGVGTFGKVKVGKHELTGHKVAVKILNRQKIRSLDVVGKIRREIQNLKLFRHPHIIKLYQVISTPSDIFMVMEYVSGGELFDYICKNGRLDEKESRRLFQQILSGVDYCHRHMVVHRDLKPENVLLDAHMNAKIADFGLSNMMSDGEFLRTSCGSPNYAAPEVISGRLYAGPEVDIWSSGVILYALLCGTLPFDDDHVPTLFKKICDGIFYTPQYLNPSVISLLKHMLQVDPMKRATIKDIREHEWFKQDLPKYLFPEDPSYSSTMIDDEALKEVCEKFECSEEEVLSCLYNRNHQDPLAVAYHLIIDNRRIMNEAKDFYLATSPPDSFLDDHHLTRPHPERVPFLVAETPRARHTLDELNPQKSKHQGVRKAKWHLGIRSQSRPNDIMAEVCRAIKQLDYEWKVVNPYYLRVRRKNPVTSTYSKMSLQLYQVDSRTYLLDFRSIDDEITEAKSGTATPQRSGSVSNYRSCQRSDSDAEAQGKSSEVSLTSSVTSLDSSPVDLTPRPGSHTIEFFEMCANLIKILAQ
5'-AMP-activated protein kinase catalytic subunit alpha-2 (Homo sapiens), sequence (P54646 whole entry, looked up): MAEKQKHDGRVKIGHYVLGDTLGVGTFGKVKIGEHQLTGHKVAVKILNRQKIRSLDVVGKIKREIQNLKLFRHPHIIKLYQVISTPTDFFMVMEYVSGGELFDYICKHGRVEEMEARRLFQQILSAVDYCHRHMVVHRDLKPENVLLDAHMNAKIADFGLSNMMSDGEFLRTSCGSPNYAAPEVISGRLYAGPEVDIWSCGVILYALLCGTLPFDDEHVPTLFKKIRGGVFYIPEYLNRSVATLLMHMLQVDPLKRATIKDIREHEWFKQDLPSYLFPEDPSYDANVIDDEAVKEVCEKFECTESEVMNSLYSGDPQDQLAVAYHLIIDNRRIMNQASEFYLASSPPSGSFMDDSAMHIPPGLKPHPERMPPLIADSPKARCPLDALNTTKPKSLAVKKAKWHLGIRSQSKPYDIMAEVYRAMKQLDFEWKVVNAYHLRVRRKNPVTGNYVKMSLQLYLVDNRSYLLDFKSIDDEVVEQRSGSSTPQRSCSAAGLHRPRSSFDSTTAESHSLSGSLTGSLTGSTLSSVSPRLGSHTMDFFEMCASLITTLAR
Calcium/calmodulin-dependent protein kinase type 1D (Homo sapiens), sequence (Q8IU85 whole entry, looked up): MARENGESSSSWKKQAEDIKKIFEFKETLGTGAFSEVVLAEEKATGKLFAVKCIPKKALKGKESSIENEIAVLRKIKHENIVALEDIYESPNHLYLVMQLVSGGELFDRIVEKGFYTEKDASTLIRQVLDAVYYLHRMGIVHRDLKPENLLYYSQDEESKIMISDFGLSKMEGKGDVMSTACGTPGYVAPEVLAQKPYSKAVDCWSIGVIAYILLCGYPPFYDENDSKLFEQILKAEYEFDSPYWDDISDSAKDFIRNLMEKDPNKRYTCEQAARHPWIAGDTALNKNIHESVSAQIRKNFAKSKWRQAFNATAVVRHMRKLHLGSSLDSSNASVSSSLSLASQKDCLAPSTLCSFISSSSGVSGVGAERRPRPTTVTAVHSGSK
Ribosomal protein S6 kinase alpha-6 (Homo sapiens), sequence (Q9UK32 whole entry): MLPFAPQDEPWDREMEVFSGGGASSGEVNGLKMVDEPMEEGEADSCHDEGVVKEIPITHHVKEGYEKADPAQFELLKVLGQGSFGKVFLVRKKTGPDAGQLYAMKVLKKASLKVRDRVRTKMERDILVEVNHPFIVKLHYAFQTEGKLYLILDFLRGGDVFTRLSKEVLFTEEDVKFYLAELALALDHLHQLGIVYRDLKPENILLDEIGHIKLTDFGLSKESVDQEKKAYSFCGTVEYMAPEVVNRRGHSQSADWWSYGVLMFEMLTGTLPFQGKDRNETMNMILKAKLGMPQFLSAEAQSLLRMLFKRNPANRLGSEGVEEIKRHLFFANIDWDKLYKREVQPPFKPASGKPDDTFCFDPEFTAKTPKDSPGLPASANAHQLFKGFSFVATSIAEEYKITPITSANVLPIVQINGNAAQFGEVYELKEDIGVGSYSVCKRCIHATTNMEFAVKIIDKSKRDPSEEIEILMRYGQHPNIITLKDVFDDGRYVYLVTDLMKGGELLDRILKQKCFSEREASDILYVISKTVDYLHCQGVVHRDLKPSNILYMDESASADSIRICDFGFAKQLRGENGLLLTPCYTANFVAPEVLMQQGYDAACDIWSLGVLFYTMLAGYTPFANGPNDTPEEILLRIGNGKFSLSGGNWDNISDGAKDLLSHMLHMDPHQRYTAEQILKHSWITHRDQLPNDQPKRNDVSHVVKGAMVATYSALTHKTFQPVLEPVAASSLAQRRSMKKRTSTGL

Row | Compound | inhibition [1] | inhibition [2] | inhibition [3] | inhibition [4] | inhibition [5] | inhibition [6] | inhibition [7] | inhibition [8] | inhibition [9] | inhibition [10] | inhibition [11] | inhibition [12] | inhibition [13] | inhibition [14] | inhibition [15] | inhibition [16] | inhibition [17] | inhibition [18] | inhibition [19] | inhibition [20]
1 | CCOc1nccc2c1nc(-c1nonc1N)n2CC | 4.02% | 4.63% | 8.95% | 4.13% | 12.7% | 6.9% | 15.9% | 3.1% | 7.14% | 2.19% | 4.98% | 7.99% | 12.8% | 4.56% | 14.7% | 7.65% | 18.3% | 0.39% | -0.46% | 3.45%
2 | Nc1ccc(C#Cc2cncnc2Nc2ccc(OCc3cccc(F)c3)c(Cl)c2)cc1 | 0.51% | 1.87% | 2.62% | 4.82% | 3.04% | 2.22% | 2.3% | 1.54% | 2.87% | -0.27% | 2.03% | 1.31% | -1.87% | 1.62% | 0.9% | 1.82% | 1.94% | 0.26% | 0.65% | 1.19%
3 | c1ccc(Cc2nc3ccc(Nc4ncnc5ccccc45)cc3[nH]2)cc1 | 0.98% | 1.05% | 6.43% | 1.59% | 5.44% | 2.24% | 3.66% | 3.03% | 4.08% | -0.36% | 2.91% | 4.96% | 5.29% | -0.34% | 3.16% | 1.93% | 5% | -0.7% | 0.04% | 2.75%
4 | COc1cc(/C=N/Nc2ncnc3c2cnn3C(C)C)ccc1O | 3.17% | 1.69% | 2.88% | 1.5% | 1.93% | 0.68% | 2.8% | 1.32% | 4.22% | 3.01% | 4.32% | 7.43% | 22.3% | 1.45% | 7.43% | 1.52% | 12.1% | 1.23% | 0.59% | -0.2%
5 | Cc1cc(-c2ccccn2)cc(C)c1/C=C/c1cncc(-c2nn[nH]n2)c1 | 1.31% | 0.67% | 1.66% | 3.28% | -0.92% | 4.48% | 2.45% | 0.33% | 3.53% | 6.43% | 3.78% | 2.95% | 6.85% | 2.2% | -0.86% | 1.67% | 3.37% | 0.06% | 0.67% | 2.42%
6 | Nc1nccc(C#Cc2cncnc2Nc2ccc(OCc3cccc(F)c3)c(Cl)c2)n1 | 1% | 2.17% | 2.96% | 1.54% | 3.69% | 2.12% | 3.95% | 3.13% | 5.37% | 1.22% | 6.02% | 2.82% | 9.68% | 3.95% | 8.92% | 4.89% | 10.8% | -0.54% | 2.27% | 3.24%

Source: ChEMBL document CHEMBL1961873, “Compounds: GSK PKIS; Assays: Nanosyn kinase panel” (2012)
